Results from the supplement of paper PMC6992640.
± gives the standard deviation of the averaged measurements.

Assays:
Assay in all cases: cell viability (% of vehicle); higher = less cytotoxic
Conditions in all cases: 10 µM; 72 h
[1] = tested on: HCI01 (cells of a triple-negative basal-like breast cancer xenograft)
[2] = tested on: HCI03 (cells of an ER-positive luminal breast cancer xenograft)
[3] = tested on: HCI09 (cells of a triple-negative luminal androgen receptor type breast cancer xenograft)
[4] = tested on: HCI11 (cells of an ER-positive luminal breast cancer xenograft)
[5] = tested on: UCD52 (cells of a triple-negative basal-like breast cancer xenograft)
[6] = tested on: WHIM2 (cells of a triple-negative basal-like breast cancer xenograft)
[7] = tested on: WHIM30 (cells of a triple-negative basal-like breast cancer xenograft)
[8] = tested on: HCI13 (cells of an ER-positive luminal breast cancer xenograft)
[9] = tested on: HCI16 (cells of a triple-negative basal-like breast cancer xenograft)
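Note: PDX cells carrying CMV promoter-driven luciferase, viability read as total photon flux per second by IVIS imaging following D-luciferin, vehicle control 0.1% DMSO.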

| SMILES | cell viability [1] | cell viability [2] | cell viability [3] | cell viability [4] | cell viability [5] | cell viability [6] | cell viability [7] | cell viability [8] | cell viability [9] |
| --- | --- | --- | --- | --- | --- | --- | --- | --- | --- |
| CC12CCC(=O)C=C1CCC1C2C(O)CC2(C)C1CCC2(O)C(=O)CO (stereo not drawn) [Hydrocortisone] | 103 ± 13 | 126 | 132 ± 57 | 113 | 124 ± 4.5 | 95.6 ± 4.8 | 198 ± 13 | – | – |
| CCc1c2c(nc3ccc(OC(=O)N4CCC(N5CCCCC5)CC4)cc13)-c1cc3c(c(=O)n1C2)COC(=O)C3(O)CC (stereo not drawn) [Irinotecan] | 110 ± 6 | 133 | 174 ± 80 | – | 107 ± 6.1 | 67.4 ± 6.7 | 113 ± 8.8 | 121 ± 2.2 | 140 |
| NCCc1cnc[nH]1.O=P(O)(O)O.O=P(O)(O)O [Histamine Phosphate] | 117 ± 18 | 117 | 95.2 ± 15 | 98.4 | 99.9 ± 17 | 98.8 ± 4.3 | 149 ± 14 | – | 131 |
| O=c1c(-n2ccnn2)c[nH]n1-c1cc(N2CCOCC2)ncn1 [Molidustat (BAY85-3934)] | 142 ± 4.8 | 121 | 27.2 ± 1.8 | 121 | 163 ± 3.5 | 104 ± 7.3 | – | – | – |
| O=C([O-])CC(O)CC(O)C=Cc1c(C2CC2)nc2ccccc2c1-c1ccc(F)cc1.O=C([O-])CC(O)CC(O)C=Cc1c(C2CC2)nc2ccccc2c1-c1ccc(F)cc1.[Ca+2] (stereo not drawn) [Pitavastatin Calcium] | 83.9 ± 10 | 78.4 | 53.9 ± 27 | – | 50.2 ± 1.3 | 67.8 ± 23 | 93.3 ± 4.9 | 148 ± 27 | 113 |
| CC1(C)O[C@@H]2C[C@H]3[C@@H]4CCC5=CC(=O)C=C[C@]5(C)[C@H]4[C@@H](O)C[C@]3(C)[C@]2(C(=O)CO)O1 [Desonide] | 84.8 ± 63 | 176 | 117 ± 43 | 125 | 144 ± 8.6 | 96.1 ± 15 | 127 ± 17 | – | – |
| O=C(Nc1c(Cl)cncc1Cl)c1ccc(OC(F)F)c(OCC2CC2)c1 [Roflumilast] | 150 ± 8.4 | 145 | 118 ± 55 | 124 | 119 ± 10 | 104 ± 15 | 151 ± 5.7 | – | 196 |
| CC(=O)OCC(=O)[C@@]12OC(C)(C)O[C@@H]1C[C@H]1[C@@H]3C[C@H](F)C4=CC(=O)C=C[C@]4(C)[C@@]3(F)[C@@H](O)C[C@@]12C [Fluocinonide] | 75.9 ± 53 | 179 | 127 ± 39 | 129 | 156 ± 2.6 | 94.6 ± 31 | 175.6 ± 0.94 | – | – |
| CCCC(=O)OC1(C(=O)COC(C)=O)CCC2C3CC(F)C4=CC(=O)C=CC4(C)C3(F)C(O)CC21C (stereo not drawn) [Difluprednate] | 110 ± 13 | 137 | 134 ± 37 | 116 | 177 ± 21 | 128 ± 7.3 | 175 ± 11 | – | – |
| COCCCOc1ccnc(C[S+]([O-])c2nc3ccccc3[nH]2)c1C (stereo not drawn) [Rabeprazole sodium] | 167 ± 75 | 197 | 82.4 ± 28 | 115 | 178 ± 5.8 | 135 ± 15 | – | – | – |
| CCC(=O)OC1(C(=O)SCF)C(C)CC2C3CC(F)C4=CC(=O)C=CC4(C)C3(F)C(O)CC21C (stereo not drawn) [Fluticasone propionate] | 76.7 ± 52 | 166 | 128 ± 33 | 133 | 128 ± 14 | 102 ± 44 | – | – | – |
| CC(=O)OCC(=O)C1(O)C(C)CC2C3CCC4=CC(=O)C=CC4(C)C3(F)C(O)CC21C (stereo not drawn) [Dexamethasone acetate] | 114 ± 33 | 160 | 131 ± 45 | 138 | 149 ± 10 | 119 ± 43 | 149 ± 22 | – | – |
| CCC(=O)OCC(=O)C1(OC(=O)CC)C(C)CC2C3CCC4=CC(=O)C=CC4(C)C3(F)C(O)CC21C (stereo not drawn) [Betamethasone Dipropionate] | 126 ± 23 | 138 | 150 ± 25 | 136 | 147 ± 14 | 92.3 ± 26 | – | – | – |
| CCCC(NC(=O)C1C2CCCC2CN1C(=O)C(NC(=O)C(NC(=O)c1cnccn1)C1CCCCC1)C(C)(C)C)C(=O)C(=O)NC1CC1 (stereo not drawn) [Telaprevir (VX-950)] | 154 ± 43 | 102 | 80.2 ± 12 | – | 123 ± 6.4 | 96.2 ± 12 | 165 ± 15 | 96.4 ± 12 | 144 |
| CC1CC2C(C(O)CC3(C)C2CCC3(O)C(=O)CO)C2(C)C=CC(=O)C=C12 (stereo not drawn) [Methylprednisolone] | 145 ± 24 | 156 | 123 ± 34 | 136 | 154 ± 11 | 119 ± 8.1 | 194 ± 12 | – | – |
| O=C(CCCCCCNC(=O)c1cnc(N(c2ccccc2)c2ccccc2)nc1)NO [Rocilinostat (ACY-1215)] | – | 108 | 45.1 ± 28 | – | – | 51.2 ± 8.8 | – | 49.3 ± 7.8 | – |

| SMILES | cell viability [1] | cell viability [2] | cell viability [3] | cell viability [4] | cell viability [5] | cell viability [6] | cell viability [7] | cell viability [8] | cell viability [9] |
| --- | --- | --- | --- | --- | --- | --- | --- | --- | --- |
| COC1=CC(=O)C[C@@H](C)[C@]12Oc1c(Cl)c(OC)cc(OC)c1C2=O [Griseofulvin] | 127 ± 7.9 | – | 141 ± 30 | 98.7 | 136 ± 24 | 121 ± 36 | 190 ± 15 | 128 ± 5.8 | 128 |
| Nc1nc(NC2CC2)c2ncn(C3C=CC(CO)C3)c2n1 (stereo not drawn) [Abacavir] | 173 ± 35 | – | – | 118 | – | 179 ± 28 | – | 193 ± 30 | 121 |
| CCC(CO)Nc1nc(NCc2ccccc2)c2ncn(C(C)C)c2n1 (stereo not drawn) [Roscovitine (Seliciclib,CYC202)] | 80.4 ± 47 | – | 55.1 ± 22 | 176 | 145 ± 25 | 90.4 ± 1.3 | 123 ± 4.2 | 77.4 ± 2.6 | 138 |
| COc1ccccc1Oc1c(NS(=O)(=O)c2ccc(C(C)(C)C)cc2)nc(-c2ncccn2)nc1OCCO.O [Bosentan Hydrate] | – | 124 | 87.8 ± 26 | 101 | 125 ± 8.9 | 87.1 ± 8.3 | 184 ± 2.7 | 172 ± 36 | – |
| C#Cc1cccc(Nc2ncnc3cc(OC)c(OCCCCCCC(=O)NO)cc23)c1 | – | 105 | 22.1 ± 10 | 4.55 | – | 44.4 ± 5 | – | 77.52 ± 0.49 | – |
| O=c1[nH]c(=O)n(C2CC(O)C(CO)O2)cc1I (stereo not drawn) [Idoxuridine] | 165 ± 77 | – | 106 ± 8.6 | 106 | 112 ± 6.1 | – | 116.3 ± 1.1 | – | 129 |
| CC(=O)c1c(C)c2cnc(Nc3ccc(N4CCNCC4)cn3)nc2n(C2CCCC2)c1=O.O=S(=O)(O)CCO | 154 ± 77 | – | 78 ± 29 | 154 | 105 ± 7.7 | 103 ± 13 | 145 ± 2.8 | 179 ± 75 | 180 |
| N#CCC(C1CCCC1)n1cc(-c2ncnc3[nH]ccc23)cn1 (stereo not drawn) | – | 185 | 106 ± 19 | 129 | 117.7 ± 0.47 | 134 ± 12 | 187.4 ± 1.7 | 76.1 ± 14 | 106 |
| O=C(C=Cc1cccc(S(=O)(=O)Nc2ccccc2)c1)NO [Belinostat (PXD101)] | – | 104 | 39.6 ± 33 | 6.42 | – | 43.7 ± 1.1 | – | 55.1 ± 25 | – |
| CCCc1nc(C(C)(C)O)c(C(=O)OCc2oc(=O)oc2C)n1Cc1ccc(-c2ccccc2-c2nn[nH]n2)cc1 [Olmesartan medoxomil] | – | 150 | 110 ± 1.2 | 162 | 168 ± 28 | 105 ± 20 | 177 ± 30 | 128 ± 2.5 | 182 |
| Cc1nnc(C(C)C)n1C1CC2CCC(C1)N2CCC(NC(=O)C1CCC(F)(F)CC1)c1ccccc1 (stereo not drawn) [Maraviroc] | 110 ± 12 | – | 95.9 ± 3.6 | 129 | 88.8 ± 1.3 | 91.4 ± 26 | 123 ± 18 | 73.7 ± 15 | 163 |
| CN(C)Cc1c(C(=O)NCCOc2ccc(C(=O)NO)cc2)oc2ccccc12 | – | 128 | 70.8 ± 49 | 9.68 | – | 80.6 ± 8.5 | – | 56.1 ± 17 | – |
| CCN(CC)CCOc1ccc(C(=C(Cl)c2ccccc2)c2ccccc2)cc1.O=C(O)CC(O)(CC(=O)O)C(=O)O [Clomiphene citrate] | – | 51.5 | 34.9 ± 3.9 | 95.8 | 62.5 ± 0.63 | 35.1 ± 12 | 146 ± 15 | 39.3 ± 1.4 | 134 |
| OCC1OC(Oc2cc(O)cc(C=Cc3ccc(O)cc3)c2)C(O)C(O)C1O (stereo not drawn) [Polydatin] | 155 ± 18 | – | 113 ± 15 | 142 | – | 109 ± 35 | – | 99.9 ± 1.1 | 195 |
| CO[C@H]1C[C@@H]2CC[C@@H](C)[C@@](O)(O2)C(=O)C(=O)N2CCCC[C@H]2C(=O)O[C@H]([C@@H](C)C[C@@H]2CC[C@@H](OCCO)[C@H](OC)C2)CC(=O)[C@H](C)/C=C(\C)[C@@H](O)[C@@H](OC)C(=O)[C@H](C)C[C@H](C)/C=C/C=C/C=C/1C [Everolimus (RAD001)] | – | 69.8 | 27.5 ± 4 | 102 | 55.2 ± 9.9 | 41.9 ± 4.8 | 160 ± 35 | 54.91 ± 0.39 | 179 |
